Results from PubChem BioAssay (EPA / NIEHS).
“And” between values parts separate entries of the source, which are not always exact repeats. Equal entries are not always repeated. A structure can be active in one record and inactive in another. The source made the active and inactive calls. How the source made its calls: active means hit-call score of the fitted dose curve at least 0.9, where 1 is the maximum; inactive means score below 0.9.

These compounds were tested on Keratin 19 (KRT19), KRT19 (gene 3880) (assay: LTEA_HepaRG_KRT19: Life Technologies and Expression Analysis (LTEA) Assay for Keratin 19 (KRT19) using HepaRG (AID 2283512)). Settings: mRNA level, 48 h; actives raise or lower the signal.
Description: LTEA_HepaRG is a cell based, multiplexed-readout assay that uses HepaRG, a human liver cell line, with measurements taken at 48 hours after chemical dosing on a 96-well plate.LTEA_HepaRG_KRT19 is one of 102 assay component(s) measured in the LTEA HepaRG cell culture assay. It is a marker of Cell proliferation, survival, death.Data from the assay component LTEA_HepaRG_KRT19 was analyzed into 1 endpoint. This assay endpoint, LTEA_HepaRG_KRT19, was analyzed with bidirectional fitting relative to DMSO as the negative control and baseline of activity. Using a type of inducible reporter, measures of mRNA induction for gain or loss-of-signal activity can be used to understand regulation of transcription factor activity. To generalize the intended target to other relatable targets, this assay endpoint is annotated to the filaments intended target family, where the subfamily is keratin.
A total of 1060 chemcials from the ToxCast library were tested in eight-point concentration-response experiments. Cell culture and cytotoxicity assays were conducted at Thermo Fisher Scientific's Custom Services facility (Madison, WI). A single lot of human HepaRG cells (Thermo Fisher Scientific, Frederick, MD) was used for the cell culture experiments. 96-well format collagen type I coated plates of human HepaRG cells were prepared using established methods. Briefly, cryopreserved HepaRG cells were thawed, plated at a density of approximately 100,000 cells/well in HepaRG Thaw, Plate, and General Purpose media (HPRG770, Thermo Fisher Scientific), and incubated for 48 hours. 0.5% DMSO was selected as vehicle control to balance the requisite need of DMSO in HepaRG cultures to maintain differentiation (for example, baseline metabolism, proportions of hepatocytes vs. cholangiocytes), while enabling further hepatic receptor pathway activation (for example, PXR and CAR) in response to chemical exposure. 48 hours after plating, the culture medium was replaced with HepaRG Serum-Free Incudtion Media. Cells were exposed to each test chemical in duplicate and maintained in CO2 incubators for another 48 hours. Chemical plates were thawed to room temperature and 200x concentrations of treatment groups were prepared. 8-point conentration-reponse curves were made with the highest exposure at 100 uM, followed by half-log dilutions, all in 0.5% DMSO. Each test plate contained variouse controls, induction positive controls (1mM phenobarbital), cytotoxicity positive controls ([…] aflatoxin B1), vehicle controls (0.5% DMSO), and total lysis controls (0.5% DMSO). Cell morphology images were taken using an Essen IncuCyte FLR automated microscope, with six 96-well plates imaged in about 24 minutes. Images were captured and exported and JPEG files. Spent culture media was transfered to black-well plates for the LDH assay, and remaining media was sorted at -80 C for later use. Cells were treated with RLT buffer and frozen until shipped for gene expression analysis. Total RNA was isolated from the cell suspension in 75 uL of Buffer RLT (Qiagen, Germantown, MD 20874) by Quintiles/Expression Analysis (Durham, NC) using a custom isolation procedure. Total RNA from each plate well was transferred to a preamplification plate. Fluidigm's 96.96 Dynamic ArrayTM (Fluidigm, Amsterdam, the Netherlands) technology was used for gene expression analyses by quantitative reverse transcription polymerase chain reaction (qRT-PCR, performed by Quintiles/Expression Analysis, Durham, NC)89. Standard TaqManTM Assays (Applied Biosystems/ThermoFisher Scientific, Foster City, CA) were used to assess the expression of 93 genes selected based on their selectivity and sensitivity to important hepatic receptors known to be modulated by environmental chemicals; importance in human hepatocyte functionality; and hepatotoxicity. […]

Row | Structure (SMILES) | outcome | AC50
1 | C#CCN1C(=O)COc2cc(F)c(N3C(=O)C4=C(CCCC4)C3=O)cc21 | inactive | –
2 | CCC(C)(C)C(=O)OC1=C(c2ccc(Cl)cc2Cl)C(=O)OC12CCCCC2 | inactive | –
3 | CNC(=O)CSP(=S)(OC)OC | inactive | –
4 | O=S(=O)(O)C(F)(F)C(F)(F)C(F)(F)C(F)(F)C(F)(F)C(F)(F)C(F)(F)C(F)(F)F | inactive | 33.1 µM (active) and 32.8 µM (active) and 62.9 µM (active)
5 | CN1CSC(=S)N(C)C1 | inactive | –
6 | Clc1ccccc1-c1nnc(-c2ccccc2Cl)nn1 | – | 21.5 µM (active)
7 | COP(=S)(OC)Oc1ccc([N+](=O)[O-])cc1 | inactive | –
8 | O=C(O)COc1ccc(Cl)cc1Cl | inactive | –
9 | O=[N+]([O-])c1c(Cl)c(Cl)c(Cl)c(Cl)c1Cl | – | 38.6 µM (active)
10 | CC1(C)C(C=C(Cl)Cl)C1C(=O)OC(C#N)c1ccc(F)c(Oc2ccccc2)c1 (stereo not given) | inactive | –
11 | O=C(Nc1ccccc1)Nc1cnns1 | – | 50 µM (active)
12 | CC(C)OC(=O)Nc1cccc(Cl)c1 | inactive | –
13 | C[C@H]1[C@H](c2ccc(Cl)cc2)SC(=O)N1C(=O)NC1CCCCC1 | – | 50 µM (active)
14 | O=C(NC(=O)c1c(F)cccc1F)Nc1ccc(OC(F)(F)C(F)OC(F)(F)F)c(Cl)c1 (stereo not given) | inactive | –
15 | Oc1cc(Cl)ccc1Oc1ccc(Cl)cc1Cl | inactive | 69 µM (active)
16 | O=C(O)CCCOc1ccc(Cl)cc1Cl | inactive | –
17 | COc1nn(CSP(=S)(OC)OC)c(=O)s1 | inactive | –
18 | Cc1[nH]c(=O)n(C(C)(C)C)c(=O)c1Cl | – | 50 µM (active)
19 | CCCN(CCOc1c(Cl)cc(Cl)cc1Cl)C(=O)n1ccnc1 | – | 12.7 µM (active)

Row | Structure (SMILES) | outcome | AC50
20 | CCc1ccc(C(=O)NN(C(=O)c2cc(C)cc(C)c2)C(C)(C)C)cc1 | inactive | –
21 | Oc1ccc(Cl)cc1Cc1ccccc1 | inactive | 50.5 µM (active)
22 | N#CN | inactive | –
23 | CCCN(CCC)c1c([N+](=O)[O-])cc(C(F)(F)F)cc1[N+](=O)[O-] | inactive | –
24 | CC(C)(C)C(O)/C(=C\c1ccc(Cl)cc1Cl)n1cncn1 (stereo not given) | inactive | –
25 | O=C1c2ccccc2C(=O)N1SC(Cl)(Cl)Cl | inactive | –
26 | CC(C)(C)C(O)C(Oc1ccc(Cl)cc1)n1cncn1 (stereo not given) | inactive | –
27 | CCC(C)Nc1c([N+](=O)[O-])cc(C(C)(C)C)cc1[N+](=O)[O-] (stereo not given) | inactive | –
28 | COP(=O)(OC)OC=C(Cl)Cl | inactive | –
29 | CCOCN(C(=O)CCl)c1c(C)cccc1CC | inactive | –
30 | N#Cc1c(Cl)c(Cl)c(Cl)c(C#N)c1Cl | – | 12.7 µM (active)
31 | CCN(CC)C(=O)SCc1ccc(Cl)cc1 | inactive | –
32 | CNC(=O)/C=C(\C)OP(=O)(OC)OC | inactive | –
33 | CC1(c2ccc(Oc3ccccc3)cc2)OC(=O)N(Nc2ccccc2)C1=O (stereo not given) | – | 2.79 µM (active)
34 | O=C(O)C(F)(F)C(F)(F)C(F)(F)C(F)(F)C(F)(F)C(F)(F)C(F)(F)F | inactive | –
35 | CC(C)N(C(=O)COc1nnc(C(F)(F)F)s1)c1ccc(F)cc1 | inactive | –
36 | O=S1OCC2C(CO1)C1(Cl)C(Cl)=C(Cl)C2(Cl)C1(Cl)Cl (stereo not given) | inactive | –
37 | CCC(C)(NC(=O)c1cc(Cl)c(C)c(Cl)c1)C(=O)CCl (stereo not given) | – | 32.4 µM (active)
